# Results: PMC4336329 (PLoS ONE, 2015)
# Screen size: about 310,000 compounds; about 2,200 (0.71%) showed an effect of 50% or more. The effect is printed as a negative number. For the sample, strong results were picked, then their nearest neighbours and some compounds at random.
# Molecular target: human ether-à-go-go-related gene (hERG) potassium channel (human, UniProt Q12809)
# Assay: primary screen, population patch clamp on CHO cells stably expressing hERG; higher = less effect of the substance
# Sequence of human ether-à-go-go-related gene (hERG) potassium channel (Q12809 whole entry, looked up): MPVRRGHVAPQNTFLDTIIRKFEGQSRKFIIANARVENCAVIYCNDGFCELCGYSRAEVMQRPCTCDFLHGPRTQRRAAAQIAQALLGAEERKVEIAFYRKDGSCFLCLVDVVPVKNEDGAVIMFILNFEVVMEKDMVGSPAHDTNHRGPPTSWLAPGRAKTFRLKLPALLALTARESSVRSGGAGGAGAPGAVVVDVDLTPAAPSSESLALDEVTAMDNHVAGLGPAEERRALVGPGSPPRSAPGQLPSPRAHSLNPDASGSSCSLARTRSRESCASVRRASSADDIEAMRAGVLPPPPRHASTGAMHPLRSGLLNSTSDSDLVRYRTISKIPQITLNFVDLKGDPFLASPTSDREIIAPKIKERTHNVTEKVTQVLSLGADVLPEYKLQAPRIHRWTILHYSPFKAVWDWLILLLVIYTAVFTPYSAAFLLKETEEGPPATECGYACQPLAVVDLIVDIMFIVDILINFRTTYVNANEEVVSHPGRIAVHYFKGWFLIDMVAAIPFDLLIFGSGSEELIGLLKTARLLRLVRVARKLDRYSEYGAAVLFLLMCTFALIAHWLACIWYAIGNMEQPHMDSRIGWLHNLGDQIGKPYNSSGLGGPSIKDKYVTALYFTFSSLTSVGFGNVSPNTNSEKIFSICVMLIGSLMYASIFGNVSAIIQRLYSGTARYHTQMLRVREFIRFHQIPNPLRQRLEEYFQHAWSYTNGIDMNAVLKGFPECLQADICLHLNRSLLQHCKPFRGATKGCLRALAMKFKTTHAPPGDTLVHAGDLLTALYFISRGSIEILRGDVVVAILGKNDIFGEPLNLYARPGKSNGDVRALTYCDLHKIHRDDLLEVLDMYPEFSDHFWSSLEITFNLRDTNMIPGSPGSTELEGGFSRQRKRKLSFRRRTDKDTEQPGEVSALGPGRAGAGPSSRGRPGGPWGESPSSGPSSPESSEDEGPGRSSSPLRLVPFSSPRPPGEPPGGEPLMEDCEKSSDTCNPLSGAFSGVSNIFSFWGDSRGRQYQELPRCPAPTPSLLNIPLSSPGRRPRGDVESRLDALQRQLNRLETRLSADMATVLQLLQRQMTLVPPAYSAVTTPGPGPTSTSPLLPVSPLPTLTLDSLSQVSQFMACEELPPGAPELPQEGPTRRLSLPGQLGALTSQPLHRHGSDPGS
row,SMILES,"hERG current change (%, negative = inhibition) at 1uM [%]"
1,COc1ccc2c(c1)sc(N)[n+]2Cc1cc(C)cc2cccnc12.[Br-],-26.5
2,CCOC(=O)CSc1cn2c(n1)CCC2,14.5
3,COc1cccc(N2CC(C(=O)OC(C)C(=O)c3ccccc3)CC2=O)c1 (centres unmarked),5.64
4,O=c1[nH]c(CN2CCN(C/C=C/c3ccccc3)CC2)nc2ccccc12,-52.6
5,COc1ccc(OC)c(N/C(N)=N/c2nc(C)cc(C)n2)c1,-26.5
6,CCCC(=O)N1CCCC(C(=O)c2cccc(OC(C)C)c2)C1 (centres unmarked),9.81
7,CC(C)C[C@@H](COc1ccccc1)N1CCN(CC(C)C)CCC1=O,-21.2
8,Cc1cc(C)n(-c2nc(Nc3ccccc3)nc(-n3nc(C)cc3C)n2)n1,12.1
9,COc1ccc2c(c1OC)CN(C)CCc1cc3c(cc1C(=O)C2)OCO3,-84
10,NS(=O)(=O)c1cccc(NC(=O)CCCC2CCCCC2)c1,7.26
11,CC(OC(=O)C(C)Oc1ccccc1)C(=O)Nc1ccc(S(=O)(=O)N2CCCCC2)cc1 (centres unmarked),12.9
12,OC(CN1C2=NCCN2c2ccccc21)c1ccc(Br)cc1 (centres unmarked),-63
13,CCOc1ccccc1NC(=O)CSc1nc2ccccc2c(=O)n1CC1CCCO1 (centres unmarked),-35.6
14,O=C(NCCCn1ccnc1)/C(=C/c1ccco1)NC(=O)c1ccco1,-10.2
15,COc1cc(C(=O)OCC(=O)N2CCC(Cc3ccccc3)CC2)cc(OC)c1OC,13.4
16,CN(C)CCCN(C(=O)c1sc2ccccc2c1Cl)c1nc2c(F)cccc2s1.Cl,8.6
17,O=C(Nc1cccc(NC(=O)c2ccccc2Cl)c1)c1ccc(F)cc1,7.98
18,COCCCn1c(C(=O)N2CCOCC2)cc2c(=O)n3cccc(C)c3nc21,1.75
19,O=C(O)CCn1cc(/C=C/C(=O)c2ccc(Cl)cc2)c(-c2cccc(Br)c2)n1,14.7
20,O=C(CNC(=O)C12CC3CC(CC(C3)C1)C2)NC1=NCCS1,12.3
21,COc1ccc(/C(N)=N/OC(=O)CCc2ccccc2)cc1,4.26
22,Cc1ccc(NC(=S)NC(=O)c2ccc(Br)o2)c(C)c1,13.3
23,CCCCn1c(=N)n(CC(O)c2ccccc2)c2ccccc21.Cl (centres unmarked),-36.7

row,SMILES,"hERG current change (%, negative = inhibition) at 1uM [%]"
1,CCCCCCN1C2=NCCN2c2ccccc21.Cl,-82.3
2,COc1ccc(CCN(C)C/C=C/c2ccccc2)cc1OC,-43.3
3,COc1ccc(CNC(=O)CN2CCC(C(=O)c3ccc(OC)cc3)CC2)cc1,-15.3
4,CC(C)Oc1ccc(CN2CCC(n3nccc3NC(=O)C3CC3)CC2)cc1,-68.4
5,CCOC(=O)C(NC(C)=O)(Nc1ccc(S(=O)(=O)Nc2ncccn2)cc1)C(F)(F)F (centres unmarked),18.1
6,CNC(C)Cc1ccccc1Sc1ccc(O)cc1.Cl (centres unmarked),-21.1
7,O=C(Nc1ccccc1N1CCN(C(=O)c2ccccc2)CC1)c1ccc(Cl)cc1,-7.21
8,CCc1ccc(NC(=O)Nc2cc(C(=O)NCC3CCCO3)ccc2N2CC3CC(C2)c2cccc(=O)n2C3)cc1 (centres unmarked),11.3
9,CN(CC1CCCN(CCc2ccccc2F)C1)C(=O)c1ccoc1 (centres unmarked),-25.9
10,CCCCCCCn1c2c(c(=N)c3ccccc31)CCC2.I,-89.6
11,O=C(CN1CCN(Cc2ccc(Cl)cc2)C1=O)NCCCN1CCN(c2ccc(F)cc2)CC1,-36.8
12,COc1ccccc1N1CCN(CCCOc2ccc(F)cc2)CC1,-60.3
13,CCN(C(=O)CSc1n[nH]c(-c2cccs2)n1)C1CCS(=O)(=O)C1 (centres unmarked),11.8
14,O=C(/C=C/c1ccc(F)cc1)NC(=S)Nc1ccccc1O,13.6
15,CC(C)Oc1ccc(N2CC(C(=O)Nc3ccc4c(c3)OCO4)CC2=O)cc1 (centres unmarked),5.88
16,COc1cc(Cl)ccc1OCc1cc(C(=O)N(C)CC2CCCCO2)no1 (centres unmarked),2.24
17,CN(C)CCN(Cc1ccccc1)c1ccccn1.Cl,-19.1
18,O=C(Cn1nc(C(=O)O)c2ccccc2c1=O)Nc1ccc2c(c1)C(=O)c1ccccc1C2=O,6.96
19,CC(C)c1ccc(CNc2ccc([N+](=O)[O-])cn2)cc1,9.11
20,COCCNC(=O)CSc1nc2ccccc2c(=O)n1CCC(=O)N1CCN(c2ccccc2)CC1,6.84
21,O=C(NC1CCCN(c2ccc(C(F)(F)F)cn2)C1)c1ccnc(Cl)c1 (centres unmarked),-9.21
22,CN(CC(=O)NCc1ccc(F)cc1)Cc1ccc(Br)cc1,2.94
23,CCN(CC)S(=O)(=O)c1cccc(C(=O)Nc2ccc(C#N)cc2)c1,-74

row,SMILES,"hERG current change (%, negative = inhibition) at 1uM [%]"
1,COc1cccc(OCC(O)CN2CCc3ccccc3C2)c1.Cl (centres unmarked),-57.6
2,COc1cc(NC(=O)c2ccc(F)cc2)c(OC)cc1NC(=O)CN1CCOCC1,3.57
3,O=C(NCCOc1ccccc1)C1CCC(=O)N(CCc2ccc(Cl)cc2)C1 (centres unmarked),-45
4,O=C(CS(=O)(=O)Cc1ccccc1)Nc1ncccn1,13
5,Cc1ccc(-c2c[n+]3c(n2-c2ccccc2)CCC3)cc1.[Br-],1.57
6,CC(C)c1cc(N=NC(N)=O)cc(C(C)C)c1O,6.77
7,Cc1oc(-c2ccc(Cl)cc2)nc1CN1CCCC(C(=O)N2CCOCC2)C1 (centres unmarked),-32.9
8,CC1(C)CC(=O)CC2(C1)NCC(c1ccccc1Cl)c1c2[nH]c2ccccc12.Cl (centres unmarked),-3.21
9,COc1cccc(CNC(=O)c2cc(C3CC3)nc3c2cnn3C(C)C)c1,-0.644
10,Cc1ccccc1NC(=O)CCCN1C(=O)C2CC=CCC2C1=O (centres unmarked),14.5
11,CS(=O)(=O)NCc1nnc(SCc2c(F)cccc2Cl)o1,-1.52
12,CC(=O)Nc1sc2c(c1C#N)CCC(C)C2 (centres unmarked),11.7
13,Cl.Nc1c2c(nc3ccccc13)CCCC2,-12.6
14,CC(=O)Oc1cc2c(cc1Cl)C1(CC(c3ccccc3Cl)O2)CC(C)(C)NC(=S)N1 (centres unmarked),4.5
15,COc1nc(OC)nc(N2CCC(C(=O)NCc3ccco3)CC2)n1,-0.721
16,CCn1c(-c2cc(-c3ccc(C)c(C)c3)nc3ccccc23)n[nH]c1=S,16.2
17,COc1ccc(C[C@H]2CN3C(=NC[C@@H]3C(C)C)N2CCNC(=O)c2ccc(C)c(Br)c2)cc1,-66.8
18,N#Cc1nc(COc2cccc(Cl)c2)oc1NCCN1CCOCC1,-22.3
19,CC1CCCN(CCCNC(=O)c2cn(C)c3ccc(S(=O)(=O)N(C)C4CCCCC4)cc3c2=O)C1 (centres unmarked),-13.2
20,CCOc1cc(/C=N/NC(=O)c2cccnc2)ccc1OCC(N)=O,10.8
21,c1ccc2c(NCCCN3CCOCC3)c3ccccc3nc2c1,-54.2
22,COc1ccc(N2CCN(CC(O)COC(c3ccc(F)cc3)c3ccc(F)cc3)CC2)cc1.O=C(O)C(=O)O (centres unmarked),-74
23,N=c1c(S(=O)(=O)c2ccc(Br)cc2)cc2c(=O)n3ccccc3nc2n1C1CCCC1,14.3

row,SMILES,"hERG current change (%, negative = inhibition) at 1uM [%]"
1,COc1ccccc1Nc1nc(N)nc(CN(C)C2CCCCC2)n1,-11.7
2,CCOc1cc(/C=N/NC(=O)c2cccnc2)ccc1O,7.47
3,CCN(Cc1nc2ccccc2c(=O)[nH]1)Cc1cc(=O)oc2cc(OC)ccc12,-25.6
4,Cc1cccc(NS(=O)(=O)c2ccc(C(=O)NCC(C)(C)N3CCOCC3)cc2)c1C,-6.55
5,CSc1ccc(NC(=O)NCCCN2CCC(Cc3ccccc3)CC2)cc1,-76
6,Cn1c(-c2cccc([N+](=O)[O-])c2)cnc1NCc1cccc([N+](=O)[O-])c1.O=C(O)C(=O)O,-28.2
7,COc1ccc(N2CCN(C(=O)c3cccc(Br)c3)CC2)c([N+](=O)[O-])c1,-85.9
8,COc1ccc(C(=O)C2CCCN(Cc3c(C)[nH]c4ccccc34)C2)c(OC)c1 (centres unmarked),-28.6
9,COc1ccc(C2NC(=O)c3ccccc3O2)cc1OC (centres unmarked),8.88
10,Cc1ccc(CN2CCC(C(=O)Nc3cccc(-c4cccc(F)c4)c3)CC2)o1,-28.7
11,CCc1ccc2oc(C(=O)N3CCN(c4ccc(OC)cc4)CC3)cc(=O)c2c1,1.45
12,CCCN(CCC)CCCOC(=O)c1ccc(Cl)cc1Cl.Cl,-56.8
13,CC(C)(C)c1nc(NCC2CCCO2)c2nnn(Cc3ccccc3)c2n1 (centres unmarked),13.9
14,Cl.O=C(NCCN1CCCC1)c1ccc(Br)cc1,3.38
15,CCCN(CCC)CC(O)CN(c1ccccc1)S(=O)(=O)c1ccc(C)cc1 (centres unmarked),-88.6
16,COc1ccc(N(CC(=O)NC2CCCCC2)S(=O)(=O)c2c(C)[nH]c(=O)[nH]c2=O)cc1,15.2
17,CCS(=O)(=O)c1ccc(O)c(NC(=O)COc2ccccc2)c1,12.6
18,O=C(NCC1(N2CCCCC2)CCCCC1)C1CC(=O)N(c2ccc3c(c2)OCCO3)C1 (centres unmarked),14.3
19,CCc1ccc2oc(C(=O)N3CCN(c4ccccc4OC)CC3)cc(=O)c2c1,-57.4
20,CN1CCN(CCC(=O)Nc2cccc(F)c2)CC1,13
21,O=C(c1ccco1)N1CCN(C(=O)C2CC(=O)N(c3ccccc3)C2)CC1 (centres unmarked),-1.56
22,O=C(NC1CCCCCC1)c1cc2c(=O)n3ccccc3nc2s1,8.59
23,COc1ccc(Nc2nc(C)nc3c2nnn3Cc2ccccc2)cc1OC,4.84
